Data as given in PubChem BioAssay AID1508600 (Functional Genomics Laboratory (NCATS/FGL), 2020).
Screen size: about 53,000 sequences; about 3,700 (7%) were called active.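 The calls were made as follows: active = gene knockdowns whose robust z-score for IL-1 alpha signal is at least 2 or at most -2, so actives lie on both sides; inactive = the rest.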 Only a selection was taken, and actives are over-represented in it overall.

Assay: Components of the Cytosolic LPS Sensing Pathway: Gene Identification via Genome-wide siRNA Screen;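 also: robust z of the log signal after scaling to non-targeting control siRNA wells of the plate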
Details: RAW264.7 macrophages, IL-1a HTRF, actives lie on both sides, screened at 100 nM (by protocol), cells primed 5 h with Pam3CSK4 first
How it was run: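 Three distinct siRNAs per gene were tested singly at 100 nM in RAW264.7 macrophages. Following Pam3CSK4 priming and 24 hour LipidA transfection, IL-1a secretion was read by HTRF.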

Row | Sequence | z-score
1 | GCAAAUGCACACUCUAGGATT against Ptprn2 | -0.0741 (inactive)
2 | GGCUCAGAUUUUGUGAUUCTT against Olfr894 | -1.44 (inactive)
3 | GGAACUGAUAAACUACUCUTT against Olfr1126 | -2.08 (active)
4 | GAUCUUAUAUGUUGGUGGUTT against Vmn1r29 | -0.31 (inactive)
5 | GGGUGUCUUCAACAAGUACTT against Dnttip1 | -1.71 (inactive)
6 | GGACCUGAACGAUCUCGUUTT against Cyp4a12a | 1.65 (inactive)
7 | GGUAUGAUGAUUGUUAGAUTT against Phf20 | 0.141 (inactive)
8 | GCAUUACACUGUUAAUGUUTT against Gopc | -0.138 (inactive)
9 | GGUUUAAGGUAGUUCAUGATT against Faf1 | -0.0439 (inactive)
10 | GGGAAAAUAUCAGCUCAAUTT against D930048N14Rik | -2.63 (active)
11 | GGUGCUGAAUUUGAUCAAGTT against Rpa2 | 1.83 (inactive)
12 | GCCAACUCGAACAUUUUGATT against Zfp280b | 0.567 (inactive)
13 | GCUGUGGUAAACUGAAACUTT against Glis2 | -1.89 (inactive)
14 | CCUUCAUUCUCAUGUGACCTT against Psat1 | -1.2 (inactive)
15 | GGGAUCAUCUCUUUUGCUGTT against Olfr720 | -1.33 (inactive)
16 | GCUGCUCGUUAAAGCCGGATT against Ankrd6 | 2.92 (active)
17 | CCGCACAUGCUCUCAAAUATT against Polr3d | -1.25 (inactive)
18 | CGAGAAGGGUCAUAUGAGCTT against Rbp4 | -1.84 (inactive)
19 | GCUGUCCUUCUAUAACCCATT against Frmd5 | -1.68 (inactive)
20 | GAGCUGGGAGGUUUCACAGTT against Tspo | -1.42 (inactive)
21 | GGAGUUUGUCUUCUCUUUCTT against Foxf1 | 0.0377 (inactive)
22 | GGACUACCGAACAAGAGAATT against Zfp318 | 0.241 (inactive)
23 | GGUUCUUAAUGCAUUCCCGTT against Cyp2d9 | -0.786 (inactive)

Row | Sequence | z-score
24 | GCCAUAUCAACCGUAUUGGTT against Lzts3 | -2.58 (active)
25 | GCCACUUGUGCUAAGCUGUTT against Ager | -0.768 (inactive)
26 | CCCAUUUCACUUCAGUUUGTT against Osbp2 | -0.253 (inactive)
27 | CCAACCUCCCAUUCUGAAUTT against Ttc22 | 1.71 (inactive)
28 | GAUCUCAAACAUUCUAUGCTT against Lce1c | -1.14 (inactive)
29 | GGAUGAAGGCCAUUCAAACTT against Hnrnpd | 2.04 (active)
30 | GGAGCUGGAAGAGUGGUAUTT against Clta | -0.535 (inactive)
31 | GGAACUCAAAUUGAAAAGGTT against Manea | -0.135 (inactive)
32 | GGAAGAAGAGGAGGAGAUGTT against Zbtb7b | 3.17 (active)
33 | GAAUGUCUGAGCAAGGAGGTT against Arpp21 | 0.227 (inactive)
34 | GGUUAGUCGACAGAAACAATT against Poteg | -1.11 (inactive)
35 | CGCUGCAUUAAAGACUAAATT against Kcnj10 | 0.414 (inactive)
36 | CCAUUCAGUCGAUUACAUUTT against Chd9 | 0.204 (inactive)
37 | GGUUGUACUGAGUAGCUGGTT against Slc7a4 | 0.997 (inactive)
38 | GGUGGGCUACGAACUAAAGTT against Prpf31 | 0.664 (inactive)
39 | GGGAGAUCAUGAUAGCAGCTT against Cox5b | -0.828 (inactive)
40 | GGUCCUUUACAUGAACCGCTT against Vps18 | -0.661 (inactive)
41 | GCACAAUUAUGAGAGUGCATT against Grin1 | -0.91 (inactive)
42 | GCCCUUUUCAUUCUCCAGATT against Zdhhc25 | 4.39 (active)
43 | GGAGAGUAACAAUUAUGAATT against Pcdha9 | 0.983 (inactive)
44 | GGUAUUUGUGCCAAUUGCCTT against Ccr6 | -0.302 (inactive)
45 | GGCACACAAUUUUCACUGATT against Pcdhb9 | 0.315 (inactive)
46 | CGGUCAUUAAUGAAGCCUGTT against Pamr1 | 2.65 (active)

Row | Sequence | z-score
47 | GAUUUUCUUUGUUCAUCUCTT against Olfr727 | -0.535 (inactive)
48 | CCAUUGAGAUCAGCGACAUTT against Abtb2 | -0.748 (inactive)
49 | GGGUUCAGGAGAACUAACUTT against Tmem40 | -1.92 (inactive)
50 | GCUUCCUAACCAGGUUUGATT against 4430402I18Rik | 2.1 (active)
51 | GGCUGGCAAACUCAAAAAATT against Zfp385c | -0.813 (inactive)
52 | GCCUAUGAUAAGUCUGUGUTT against Ifitm10 | -2.25 (active)
53 | GGCACCAAGCUCGAUGAUGTT against Sh3gl2 | -1.41 (inactive)
54 | GGAAAUAGAGGAAAGAGAATT against Rbm17 | -0.235 (inactive)
55 | GCACUUUGUGCUAGAUGAATT against Ddx39a | -0.688 (inactive)
56 | CCCAAAGCGUGACUGUCAATT against Sema4b | -0.623 (inactive)
57 | CAGGAUUCCUUGGACAUACTT against Olfr477 | -0.559 (inactive)
58 | GACACCCUGUGACACCAAGTT against Sprr1b | -0.597 (inactive)
59 | GGCAGAAAUUUGGAUACCATT against Plekha4 | 2.1 (active)
60 | GGCAGAGAAAAGGACCUUUTT against Mcts2 | -1.32 (inactive)
61 | CCAAGAAAAGUCCAGAAGCTT against Rorb | 0.379 (inactive)
62 | GCCAAGAAUAGCAUUACUGTT against Abraxas1 | -2.45 (active)
63 | GGAUAUCUUCAUAUUGGUGTT against Ces1f | 4 (active)
64 | GGAGAAUUAAAAUGUGAAGTT against Hsd17b4 | 0.161 (inactive)
65 | CCGUUUCUAUCGAGUGAAATT against Celf2 | 0.581 (inactive)
66 | GGUGAUAUGUGUGGGCUUGTT against Fahd2a | -2.06 (active)
67 | GCCAAUGCCCUUGUGCAAATT against Olfr344 | 0.301 (inactive)
68 | GGAGUCCAAGUUUAAGGAATT against 4930522H14Rik | -1.65 (inactive)
69 | CCGAGUCUUGAACUAGGCATT against Six2 | -2.01 (active)
